Read-out in one assay: CD40, CD40 (gene 958)
As to the kind of experiment: BSK_IMphg_CD40: BioMAP Diversity Plus: IMphg Assay for CD40 Biomarker Activity (AID 2284288). The settings on record: primary human endothelial cells with macrophages. Summed up:
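ELISA read-out of cell-surface CD40 at 24 h in human venular endothelial cell/macrophage co-cultures. Activity fitted in the positive direction against DMSO; parallel SRB staining (560 nm) gauges overt cytotoxicity.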

Read-out in assay [1]: TIMP metallopeptidase inhibitor 2 (TIMP2), TIMP2 (gene 7077)
As to the kind of experiment: BSK_hDFCGF_TIMP2: BioMAP Diversity Plus: hDFCGF Assay for TIMP metallopeptidase inhibitor 2 (TIMP2) Biomarker Activity (AID 2284289). The settings on record: primary human foreskin fibroblasts. In short, it runs like this: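 Primary human foreskin fibroblasts in the hDFCGF system, dosed for 24 h; TIMP-2 level measured by ELISA, fitted in the positive direction against DMSO; cytotoxicity checked in parallel by sulforhodamine B total protein staining.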

Read-out in assay [2]: Interleukin-1 alpha (IL1a), IL1A (gene 3552)
The assay is described as follows: BSK_IMphg_IL1a: BioMAP Diversity Plus: IMphg Assay for Interleukin-1 alpha (IL1a) Biomarker Activity (AID 2284290). The settings on record: primary human endothelial cells with macrophages. Summed up: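 IL-1α is quantified by ELISA at 24 h in the endothelial/macrophage IMphg co-culture, with gain of signal fitted relative to DMSO. Parallel SRB total-protein staining flags overt toxicity.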

Read-out in assay [3]: E-selectin (Homo sapiens) (UniProt P16581)
The assay is described as follows: BSK_IMphg_ESelectin: BioMAP Diversity Plus: IMphg Assay for Eselectin Biomarker Activity (AID 2284291). Particulars: primary human endothelial cells with macrophages. In short, it runs like this:
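Analysed against DMSO baseline in the positive fitting direction, this endpoint is an ELISA read of E-selectin. It comes from human venular endothelial cells co-cultured with macrophages, sampled 24 h post-dose.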

Assay [4] in a line: BSK_IMphg_SRB: Viability Assessment in the BioMAP Diversity Plus: IMphg Assay (AID 2284292).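 Note: measured one day after compound addition.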 Particulars: primary human endothelial cells with macrophages. In short, it runs like this: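 SRB viability endpoint: cultures of human endothelial cells plus macrophages fixed with 10% TCA, stained with 0.1% SRB, read at 560 nm 24 h post-dosing. Only gain-of-signal fitted, relative to DMSO.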

Read-out in assay [5]: Macrophage colony-stimulating factor (MCSF), CSF1 (gene 1435)
The assay is described as follows: BSK_IMphg_MCSF: BioMAP Diversity Plus: IMphg Assay for Macrophage colony-stimulating factor (MCSF) Biomarker Activity (AID 2284293). The settings on record: primary human endothelial cells with macrophages. Summed up:
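M-CSF was measured by ELISA in human venular endothelial cell/macrophage co-cultures dosed for 24 hours. Sulforhodamine B staining of parallel cultures assessed cytotoxicity; data fitted against DMSO baseline.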

Read-out in assay [6]: Interleukin-10 (IL10), IL10 (gene 3586)
As to the kind of experiment: BSK_IMphg_IL10: BioMAP Diversity Plus: IMphg Assay for Interleukin-10 (IL10) Biomarker Activity (AID 2284294). The settings on record: primary human endothelial cells with macrophages. In short, it runs like this:
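IL-10 read by ELISA after 24 h chemical exposure of primary human venular endothelial cell/macrophage cocultures, with DMSO as baseline. Parallel SRB staining (560 nm) gauged overt cytotoxicity.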

The nature of assay [7]: BSK_IMphg_SRB.Mphg: Macrophage Viability Assessment in the BioMAP Diversity Plus: IMphg Assay (AID 2284295). The settings on record: primary human endothelial cells with macrophages. In short, it runs like this:
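Cytotoxicity read-out: parallel cultures fixed with 10% TCA, stained with 0.1% sulforhodamine B, read at 560 nm. System combines venular endothelium and macrophages; sampled 24 h post-dosing, fitted positively relative to DMSO control.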

Read-out in assay [8]: Thrombomodulin, THBD (gene 7056)
As to the kind of experiment: BSK_LPS_Thrombomodulin: BioMAP Diversity Plus: LPS Assay for Thrombomodulin Biomarker Activity (AID 2284296). Particulars: primary human HUVEC with PBMC. Summed up: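 Thrombomodulin on the surface of LPS-activated endothelial/PBMC co-cultures was quantified by ELISA at 24 hours post-dosing, with DMSO as baseline. Parallel SRB total-protein staining flagged overt cytotoxicity.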

Read-out in the next assay: CD69, CD69 (gene 969)
As to the kind of experiment: BSK_LPS_CD69: BioMAP Diversity Plus: LPS Assay for CD69 Biomarker Activity (AID 2284303). Particulars: primary human HUVEC with PBMC. Summed up:
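CD69 surface levels were read by ELISA after 24 h chemical treatment of an LPS-stimulated HUVEC plus PBMC co-culture; positive-direction fit against DMSO vehicle.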

The next assay concerns TTR (gene 7276). As to the kind of experiment: CCTE_GLTED_hTTR_0.5uM: CCTE's human Transthyretin (hTTR) Inhibition Assay, with 0.5uM TTR, Great Lakes Toxicology and Ecology Division (GLTED) Lab (AID 2284320). In short, it runs like this:
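Probe (ANSA) displacement from 0.5 uM human transthyretin was followed by fluorescence (ex 380, em 475) after a 2 h incubation with chemical. Activity was scored as signal loss and fitted positively relative to DMSO.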

Assay [9] in a line: CCTE_Deisenroth_5AR_NBTE_donor: CCTE's 5alpha-reductase NanoBRET Target Engagement Assay […], Deisenroth Lab (AID 2284319). Particulars: actives raise or lower the signal. Summed up: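 HEK293T cells were reverse transfected with an SRD5A2-NanoLuc vector for 20 h, exposed to test chemical (8 points, 10 nM - 29.9 uM) for 3 h, then testosterone tracer for 2 h more. Donor luminescence (460 nm) was read; bidirectional fit versus DMSO.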

A short description of assay [10]: CCTE_Deisenroth_5AR_NBTE_acceptor: CCTE's 5alpha-reductase NanoBRET Target Engagement Assay - Autofluorescence Screen, Deisenroth Lab (AID 2284321).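 Note: compound fluorescence in the acceptor channel under 460 nm excitation flags autofluorescence artifacts.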 Particulars: actives raise or lower the signal. In short, it runs like this:
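Using three independent plate-reader runs, nominal 100 uM chemicals were checked for intrinsic fluorescence (ex 460 nm). DMSO defined the baseline for bidirectional fitting.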

A further assay has as its system SRD5A2 (gene 6716). As to the kind of experiment: CCTE_Deisenroth_5AR_NBTE_ratio: CCTE's 5alpha-reductase NanoBRET Target Engagement Assay - Ratio, Deisenroth Lab (AID 2284322). Particulars: actives raise or lower the signal. In short, it runs like this: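 SRD5A2-NanoLuc HEK293T; cmpd 10 nM-29.9 uM, 3 h preinc + testosterone tracer 2 h; NanoBRET ratio 650/460; bidirectional fit vs DMSO.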

Assay [11] in a line: Tanguay_ZF_120hpf_MO24: Oregon State University Tanguay Lab 24 Hour Post-fertilization zebrafish Assay for Mortality (AID 2284389). In short, it runs like this:
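Embryo death at 24 hpf was recorded as present or absent in Tropical 5D zebrafish, dechorionated at 4 hpf and dosed statically from 6 hpf (28C, 0.64% DMSO); 5 uM trimethyltin chloride served as positive control.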

The test system of the next assay is SERPINA7 (gene 6906). The assay is described as follows: CCTE_GLTED_hTBG: CCTE's human Thyroxine-binding Globulin (TBG) Inhibition Assay, Great Lakes Toxicology and Ecology Division (GLTED) Lab (AID 2284343; active = hit-call score of the fitted dose curve at least 0.9, where 1 is the maximum;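 note: active chemicals lower fluorescence versus DMSO baseline by displacing probe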). Summed up:
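Steps: combine TBG with chemical; incubate 2 hours so that disruptors release ANSA; record fluorescence (380 ex, 475 em). Loss of signal was fitted against DMSO controls.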

The next assay has as its system IYD (gene 389434). The assay is described as follows: CCTE_GLTED_hIYD: CCTE's human Iodotyrosine Deiodinase (xIYD) Inhibition Assay, Great Lakes Toxicology and Ecology Division (GLTED) Lab (AID 2284317; active = hit-call score of the fitted dose curve at least 0.9, where 1 is the maximum;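 note: cell-free human IYD enzyme made in baculovirus insect cells; iodide freed from monoiodotyrosine measured by cerium arsenite color change at 420 nm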). In short, it runs like this:
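Iodide liberated from monoiodotyrosine by baculovirus-expressed human IYD over 3 h was determined colorimetrically (Sandell-Kolthoff, 420 nm) after Dowex separation; inhibition is loss of signal versus DMSO.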

Structures are written as SMILES. Several values for one entry are separate records, joined by “and”; a condition that tells them apart may be missing. Equal values may be shown once. Activity calls are given as the source filed them. Rule for the calls, unless noted: active = hit-call score of the fitted dose curve at least 0.9, where 1 is the maximum; inactive = score below 0.9.

Sequence of E-selectin (Homo sapiens) (P16581 whole entry, looked up): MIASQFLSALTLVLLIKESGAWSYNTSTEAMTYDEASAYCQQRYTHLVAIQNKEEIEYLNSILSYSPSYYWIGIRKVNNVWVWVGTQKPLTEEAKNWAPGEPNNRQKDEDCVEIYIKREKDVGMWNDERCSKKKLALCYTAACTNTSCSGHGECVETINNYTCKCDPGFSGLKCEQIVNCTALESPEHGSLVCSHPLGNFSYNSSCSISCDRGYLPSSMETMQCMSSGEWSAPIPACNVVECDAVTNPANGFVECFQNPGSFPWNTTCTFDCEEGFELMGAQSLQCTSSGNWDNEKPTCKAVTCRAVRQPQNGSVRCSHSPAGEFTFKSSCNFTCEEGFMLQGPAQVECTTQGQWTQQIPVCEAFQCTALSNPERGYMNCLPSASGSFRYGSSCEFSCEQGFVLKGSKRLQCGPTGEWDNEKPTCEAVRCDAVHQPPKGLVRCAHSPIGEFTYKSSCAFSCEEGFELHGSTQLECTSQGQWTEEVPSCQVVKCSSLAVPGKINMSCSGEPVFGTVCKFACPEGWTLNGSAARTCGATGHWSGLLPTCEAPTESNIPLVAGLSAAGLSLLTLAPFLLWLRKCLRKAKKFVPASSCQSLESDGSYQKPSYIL

For `O=C(Cl)C(F)(F)C(F)(F)C(F)(F)C(F)(F)C(F)(F)C(F)(F)C(F)(F)F`, the outcome with CD40, CD40 (gene 958) was “inactive”; in [1] it was “inactive”; in [2] it was “inactive”; in assay [3], “inactive”; in assay [4], “inactive”; in [5] it was “inactive”. Moreover, the outcome in assay [6] was “inactive”; in [7], “inactive”; in [8] it was “inactive”; with CD69, CD69 (gene 969) it was “inactive”. Moreover, the AC50 in the assay on TTR (gene 7276) is 0.599 µM (active).

Consider `O=C1C=CC(=O)N1c1ccccc1`, for which the AC50 is 50 µM (active) in assay [9], 50 µM (active) in assay [10] and 22.3 µM (active) in the assay with SRD5A2 (gene 6716).

For the molecule `OCC(F)(F)C(F)(F)C(F)(F)CO`, the outcome was “inactive” with CD40, CD40 (gene 958); “inactive” in assay [1]; “inactive” in assay [2]; “inactive” in assay [3]; “inactive” in assay [4]; “inactive” in assay [5]. In addition, the outcome in assay [6] is “inactive”; in assay [7] it was “inactive”; in assay [8], “inactive”; in the assay with CD69, CD69 (gene 969), “inactive”; in assay [11], “inactive”.

As to `O=C(O)C(F)(F)OC(F)(F)C(F)(F)OC(F)(F)C(F)(F)OC(F)(F)F`, the outcome was “inactive” with CD40, CD40 (gene 958); “inactive” in assay [1]; “inactive” in [2]; “inactive” in assay [3]; “inactive” in assay [4]; “inactive” in assay [5]. For the same molecule, the outcome in assay [6] is “inactive”; in [7], “inactive”; in assay [8], “inactive”; with CD69, CD69 (gene 969), “inactive”. For the same molecule, the AC50 with TTR (gene 7276) was 0.23 µM (active); in the assay on SERPINA7 (gene 6906), 18.6 µM (active).

On to `CCCCCCCC/C=C\CCCCCCCC(=O)N(C)CC(=O)O`, for which the AC50 is 58.2 µM (active) in the assay on IYD (gene 389434) and 5.56 µM (active) in the assay on SERPINA7 (gene 6906). Further, the call (in assay [9]; in [10]; with SRD5A2 (gene 6716)) was inactive.

Regarding `CCC(Cc1c(I)cc(I)c(N)c1I)C(=O)O` (centres undefined), the AC50 in the assay on SERPINA7 (gene 6906) is 43.1 µM (active).

For `CCN=c1cc2oc3cc(NCC)c(C)cc3c(-c3ccccc3C(=O)OCC)c-2cc1C`, the concentration at half-maximal activity (AC50) is 10 µM (active) in assay [9], 0.603 µM (active) in assay [10] and 6.06 µM (active) in the assay with SRD5A2 (gene 6716).

On to `CN(C(=O)C(F)(F)C(F)(F)C(F)(F)F)[Si](C)(C)C`, for which the outcome in the assay with CD40, CD40 (gene 958) was “inactive”; in [1] it was “inactive”; in assay [2], “inactive”; in [3], “inactive”; in [4], “inactive”; in assay [5], “inactive”. Moreover, the outcome in assay [6] is “inactive”; in [7], “inactive”; in [8], “inactive”; in the assay with CD69, CD69 (gene 969) it was “inactive”; in [11], “inactive”.

Consider `O=S(=O)(OCC(F)(F)F)C(F)(F)C(F)(F)C(F)(F)C(F)(F)F`, for which the outcome with CD40, CD40 (gene 958) was “inactive”; in [1], “inactive”; in [2] it was “inactive”; in assay [3], “inactive”; in assay [4], “inactive”; in assay [5], “inactive”. The result in assay [6], in [7], in assay [8] and in [11] was inactive. Moreover, the AC50 in the assay with CD69, CD69 (gene 969) was 30 µM (active) and 890 nM (active); in the assay on TTR (gene 7276) it was 1.4 µM (active).

Source of the values: PubChem BioAssay (EPA / NIEHS).
